According to PubChem BioAssay (Tox21):
Records with an inconclusive call do not appear. Activity calls are given as the source filed them. Unless noted, calls follow the shape of the dose curve; as a rule, active = well fitted curve in the direction sought with a large enough effect in the repeat runs; inconclusive = weak or mixed curves; inactive = no such curve, though single readings can be large; an effect the other way counts as inactive or inconclusive.

How the values were obtained:
[1] = A CellTox Green Cytotoxicity Assay to monitor cytotoxicity in HEK293 cells - 16 hour (AID 1224888); also: nearly all actives have a fitted effect of over 35% in size
Summary of the method: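 HEK293 cells, 600/well, were preincubated 5 hours and then exposed to compounds at 37 C for up to 40 hours. A cell-impermeant cyanine dye staining dead-cell DNA was read by fluorescence at 0, 8, 16, 24, 32 and 40 h time points.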

[2] = A CellTox Green Cytotoxicity Assay to monitor cytotoxicity in HepG2 cells - 8 hour (AID 1224890); also: nearly all actives have a fitted effect of over 45% in size
Summary of the method: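 HepG2 cells, 600/well, preincubated 5 h with CellTox Green dye, then exposed to Tox21 compounds in DMSO at 37 C for up to 40 h. Dead-cell DNA fluorescence read at the indicated time point.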

[3] = qHTS assay to identify small molecule antagonists of the estrogen receptor alpha (ER-alpha) signaling pathway using the BG1 cell line in the presence of 0.1 nM 17-beta-estradiol - cell viability counter screen (AID 1259241); also: nearly all actives have a fitted effect of over 40% in size
Summary of the method: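 Measures cytotoxicity alongside the ER-alpha antagonist readout: VM7Luc4E2 cells, charcoal-stripped serum, 0.1 nM 17beta-estradiol final, 22 hr compound incubation at 37C, CellTiter-Fluor fluorescence.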

[4] = qHTS assay to identify small molecule antagonists of the androgen receptor (AR) signaling pathway using the MDA cell line in the presence of 0.5 nM R1881 - cell viability counter screen (AID 1259242); also: nearly all actives have a fitted effect of over 45% in size
Summary of the method: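 MDA-kb2 cells (MMTV-luciferase, AR/GR responsive) were treated with compounds plus 0.5 nM R1881 (final) for 16 hr at 37C, 0% CO2. Viability was then read in the same wells as live-cell protease fluorescence (CellTiter-Fluor, 30 min).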

[5] = target: Androgen receptor (Homo sapiens) (UniProt P10275); test: qHTS assay to identify small molecule antagonists of the androgen receptor (AR) signaling pathway using the MDA cell line in the presence of 0.5 nM R1881 (AID 1259243); also: nearly all actives have a fitted effect of over 50% in size
Summary of the method: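 MDA-kb2 cells (MMTV-luciferase, responsive to AR and GR) at 3,000/well, rested 5 h at 37C, 0% CO2, then given compounds plus 0.5 nM R1881 (final) for 16 hr. Luciferase read with ONE-Glo after 30 min at room temperature.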

[6] = target: Estrogen receptor (Homo sapiens) (UniProt P03372); test: qHTS assay to identify small molecule antagonists of the estrogen receptor alpha (ER-alpha) signaling pathway using the BG1 cell line in the presence of 0.1 nM 17-beta-estradiol (AID 1259244); also: nearly all actives have a fitted effect of over 50% in size
Summary of the method: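 VM7Luc4E2 cells (endogenous full-length ER-alpha, 4×ERE-luciferase), kept 5 days in phenol red-free, charcoal-stripped FBS medium; 4,000 cells/well. Compounds added with 0.1 nM (final) 17beta-estradiol, 22 hr at 37C; luminescence read with ONE-Glo after 30 min.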

[7] = qHTS assay to identify small molecule HDAC inhibitors (AID 1259364); also: top concentration of the series differs between compounds; nearly all actives have a fitted effect of over 45% in size
Summary of the method: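 Wild-type HCT-116 cells, plated overnight at 37 C, exposed to compounds 2 hr at 37 C; luminogenic HDAC-Glo substrate then added 30 min at room temperature. Luminescence reports relative endogenous class I/II HDAC activity.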

[8] = qHTS assay to identify small molecule HDAC inhibitors - cell viability counter screen (AID 1259365); also: series mostly up to about 92 µM; nearly all actives have a fitted effect of over 50% in size
Summary of the method: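 Following a 2hr exposure of overnight-plated wild-type HCT-116 cells to DMSO-delivered compounds, CellTiter-Glo was added and luminescence recorded after 30min at room temperature.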

[9] = qHTS assay to identify small molecule agonists of the sonic hedgehog signaling (Shh) pathway - cell viability counter screen (AID 1259366); also: nearly all actives have a fitted effect of over 50% in size
Summary of the method: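 After a 4hr attachment at 37C, NIH/3T3 cells bearing an integrated Gli1-driven luciferase reporter were dosed with compounds. Treatment lasted 24hr, with the final hour including CellTiter-Fluor for a fluorescence viability measurement.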

[10] = qHTS assay to identify small molecule antagonists of the sonic hedgehog signaling (Shh) pathway - cell viability counter screen (AID 1259367); also: nearly all actives have a fitted effect of over 55% in size
Summary of the method: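 Seed 3T3 Gli1-Luc cells at 2,000 per well; incubate 4 hr; add compound in DMSO, then conditioned medium; incubate at 37C with 5% CO2; add CellTiter-Fluor after 23 hr; read fluorescence 1 hr later.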

[11] = qHTS assay to identify small molecule agonists of the sonic hedgehog signaling (Shh) pathway (AID 1259368; calls by dose curve;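 also: NIH/3T3-derived 3T3Gli1-Luc cells carrying a stable Gli1-driven firefly luciferase reporter; series mostly up to about 92 µM; nearly all actives have a fitted effect of over 15% in size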)
Summary of the method: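 NIH/3T3-derived 3T3Gli1-Luc cells with stably integrated Gli1-driven firefly luciferase, 2,000 cells/well, compounds added after 4 hr. Incubated 24 hr at 37C, 5% CO2; luminescence read after 30 min with luciferase reagent at room temperature.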

[12] = qHTS assay to identify small molecule antagonists of the sonic hedgehog signaling (Shh) pathway (AID 1259369; calls by dose curve; also: nearly all actives have a fitted effect of over 45% in size)
Summary of the method: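 NIH/3T3-derived Gli1-Luc reporter cells plated 4 h, dosed with compound, then stimulated with conditioned medium for 24 h at 37 C. Firefly luciferase luminescence read after 30 min with detection reagent at room temperature.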

[13] = target: Estrogen receptor beta (Homo sapiens) (UniProt Q92731); test: qHTS assay to identify small molecule agonists of the estrogen receptor beta (ER-beta) signaling pathway (AID 1259377; active = well fitted activation curve with a large enough effect in the signal ratio in the repeat runs, not every such curve was filed as active; the % refers to the signal ratio)
Summary of the method: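 In HEK293T cells bearing a UAS-beta-lactamase reporter under ER-beta control, DMSO-delivered compounds were incubated for 16 hr at 37C. Activity was detected as fluorescence 2 hours after LiveBLAzer B/G FRET substrate addition.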

[14] = target: Estrogen receptor beta (Homo sapiens) (UniProt Q92731); test: qHTS assay to identify small molecule antagonists of the estrogen receptor beta (ER-beta) signaling pathway (AID 1259378; active = well fitted inhibition curve with a large enough effect in the signal ratio in the repeat runs, not every such curve was filed as active; the % refers to the signal ratio)
Summary of the method: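 ER-beta-UAS-bla HEK293T cells in 2% charcoal-stripped FBS medium treated with compound plus 1nM final 17-beta-estradiol for 16 hr at 37C. Beta-lactamase reporter read by FRET substrate fluorescence after 2 hours at room temperature.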

[15] = qHTS assay to identify small molecule agonists of the androgen receptor (AR) signaling pathway in the presence of an antagonist - cell viability counter screen (AID 1259379);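 also: MDA-kb2 human breast cancer cells carrying an MMTV luciferase reporter; series mostly up to about 92 µM; nearly all actives have a fitted effect of over 25% in size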
Summary of the method: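 MDA-kb2 cells (MMTV-luciferase, AR/GR), 3,000/well, 5 h attachment, then 3.0 µM nilutamide (final) and compounds at 15 concentrations. Viability by CellTiter-Fluor fluorescence after 16 h at 37 °C, 0% CO2, in the reporter wells.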

[16] = qHTS assay to identify small molecule agonists of the estrogen receptor beta (ER-beta) signaling pathway - cell viability counter screen (AID 1259380); also: nearly all actives have a fitted effect of over 30% in size
Summary of the method: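 ER-beta-UAS-bla HEK293T cells in medium with 2% charcoal-stripped FBS, pre-incubated 6 hr, then treated 16 hr at 37C. Cytotoxicity read in the same wells by CellTiter-Glo luminescence after 30 min at room temperature.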

[17] = target: Androgen receptor (Homo sapiens) (UniProt P10275); test: qHTS assay to identify small molecule agonists of the androgen receptor (AR) signaling pathway in the presence of an antagonist (AID 1259381; calls by dose curve; also: nearly all actives have a fitted effect of over 15% in size)
Summary of the method: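 MDA-kb2 cells carrying MMTV-luciferase (AR/GR responsive), 3,000 cells/well, co-treated with 3.0 uM nilutamide final. Compounds at 15 concentrations, 16 hr at 37C without CO2. Luciferase luminescence read after 30 min with ONE-Glo.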

[18] = qHTS assay to identify small molecule antagonists of the estrogen receptor beta (ER-beta) signaling pathway - cell viability counter screen (AID 1259382); also: series mostly up to about 92 µM; nearly all actives have a fitted effect of over 55% in size
Summary of the method: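 ER-beta-UAS-bla HEK293T cells in 2% charcoal-stripped FBS medium, treated with compound plus 1 nM 17-beta-estradiol for 16 h at 37C. Viability read by CellTiter-Glo luminescence after 30 min at room temperature in the same wells.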

[19] = qHTS RealTime-Glo MT Cell Viability Assay in HepG2 cells - 0 hour (AID 1224889); also: nearly all actives have a fitted effect of over 50% in size
Summary of the method: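 Real-time, nonlytic viability: 600 HepG2 cells/well mixed with NanoLuc enzyme plus prosubstrate; 5 h settle, compound (DMSO) added by pintool; luminescence monitored over 40 h at 37 C.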

[20] = qHTS assay to identify small molecule phospholipidosis (PLD) inducers (AID 1259344; active = well fitted curve in the direction sought with a large enough effect; an effect the other way counts as inactive or inconclusive)
Summary of the method: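 Quantitative HTS in HepG2: compound plus LipidTOX Red dye for 24 h, paraformaldehyde fixation with Hoechst 33342, widefield high-content imaging; amiodarone as positive and DMSO as negative control.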
% is scaled to controls: 0 for no effect and ±100 for the full control effect.

Sequence of Estrogen receptor (Homo sapiens) (P03372 whole entry, looked up): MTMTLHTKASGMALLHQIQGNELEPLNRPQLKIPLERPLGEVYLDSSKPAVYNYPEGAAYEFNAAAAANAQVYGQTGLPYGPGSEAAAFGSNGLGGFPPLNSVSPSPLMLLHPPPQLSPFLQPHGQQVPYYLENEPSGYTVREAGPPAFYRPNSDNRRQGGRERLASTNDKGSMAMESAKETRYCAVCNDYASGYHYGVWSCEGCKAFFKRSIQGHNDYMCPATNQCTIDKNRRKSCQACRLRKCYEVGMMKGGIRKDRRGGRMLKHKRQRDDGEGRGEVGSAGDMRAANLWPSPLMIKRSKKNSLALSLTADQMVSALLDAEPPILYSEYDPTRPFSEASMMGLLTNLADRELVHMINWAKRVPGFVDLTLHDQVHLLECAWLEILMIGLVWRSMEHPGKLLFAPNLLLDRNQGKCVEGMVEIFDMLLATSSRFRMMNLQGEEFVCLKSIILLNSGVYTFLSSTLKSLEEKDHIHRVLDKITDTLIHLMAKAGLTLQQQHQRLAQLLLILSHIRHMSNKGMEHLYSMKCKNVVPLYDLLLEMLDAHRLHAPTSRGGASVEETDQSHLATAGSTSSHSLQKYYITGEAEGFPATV
Sequence of Estrogen receptor beta (Homo sapiens) (Q92731 whole entry, looked up): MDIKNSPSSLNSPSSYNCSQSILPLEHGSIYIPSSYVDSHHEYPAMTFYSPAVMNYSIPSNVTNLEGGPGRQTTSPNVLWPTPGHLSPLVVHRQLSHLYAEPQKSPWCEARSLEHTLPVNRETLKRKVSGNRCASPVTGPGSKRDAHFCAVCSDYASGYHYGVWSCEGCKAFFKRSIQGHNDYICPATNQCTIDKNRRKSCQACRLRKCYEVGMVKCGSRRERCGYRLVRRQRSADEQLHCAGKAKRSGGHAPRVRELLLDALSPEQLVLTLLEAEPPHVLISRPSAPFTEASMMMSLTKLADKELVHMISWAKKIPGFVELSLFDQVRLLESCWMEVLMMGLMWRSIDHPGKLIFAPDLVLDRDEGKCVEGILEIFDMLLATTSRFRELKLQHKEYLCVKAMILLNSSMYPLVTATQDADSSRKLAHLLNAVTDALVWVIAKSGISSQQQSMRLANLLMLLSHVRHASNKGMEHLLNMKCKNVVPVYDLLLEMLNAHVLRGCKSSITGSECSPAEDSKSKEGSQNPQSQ
Sequence of Androgen receptor (Homo sapiens) (P10275 whole entry, looked up): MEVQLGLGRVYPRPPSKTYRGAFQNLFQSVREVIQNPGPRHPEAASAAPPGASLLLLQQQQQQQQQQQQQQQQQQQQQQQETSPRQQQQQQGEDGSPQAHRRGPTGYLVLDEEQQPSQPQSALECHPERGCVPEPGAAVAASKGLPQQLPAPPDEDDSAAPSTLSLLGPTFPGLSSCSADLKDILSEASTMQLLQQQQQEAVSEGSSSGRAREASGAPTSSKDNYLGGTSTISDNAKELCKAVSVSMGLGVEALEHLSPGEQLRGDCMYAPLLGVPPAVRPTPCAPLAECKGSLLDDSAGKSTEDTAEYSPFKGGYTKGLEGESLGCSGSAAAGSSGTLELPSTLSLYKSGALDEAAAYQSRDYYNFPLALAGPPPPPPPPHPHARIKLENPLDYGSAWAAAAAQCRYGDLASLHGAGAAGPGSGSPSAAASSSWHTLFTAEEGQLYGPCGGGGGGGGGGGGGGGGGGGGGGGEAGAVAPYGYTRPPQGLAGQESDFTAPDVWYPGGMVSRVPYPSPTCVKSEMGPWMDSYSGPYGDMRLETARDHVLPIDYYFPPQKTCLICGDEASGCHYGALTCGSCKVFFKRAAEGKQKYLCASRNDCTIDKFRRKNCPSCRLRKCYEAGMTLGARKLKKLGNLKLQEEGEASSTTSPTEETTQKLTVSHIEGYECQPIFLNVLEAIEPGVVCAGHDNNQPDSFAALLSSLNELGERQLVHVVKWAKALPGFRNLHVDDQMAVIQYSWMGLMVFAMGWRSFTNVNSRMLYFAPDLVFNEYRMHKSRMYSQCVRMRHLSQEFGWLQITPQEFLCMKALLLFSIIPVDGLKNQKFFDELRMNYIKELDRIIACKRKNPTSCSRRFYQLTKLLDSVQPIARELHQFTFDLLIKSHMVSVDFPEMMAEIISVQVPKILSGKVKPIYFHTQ

CCCC(=O)C(CC)Sc1ccoc1C (stereo not given)
inactive: Potency [1] | Potency [2] | outcome [3] | outcome [4] | Potency [5] | outcome [6] | Potency [7] | outcome [8] | outcome [9] | outcome [10] | outcome [11] | Potency [12] | Potency [13] | outcome [14] | outcome [15] | Potency [16] | outcome [17] | outcome [18]

CC(=O)Nc1ccc(S(=O)(=O)Nc2cc(C)on2)cc1
inactive: Potency [1] | Potency [19] | outcome [3] | outcome [4] | outcome [6] | PLD induction [20] 3.97% [at 7.66 µM] | outcome [8] | outcome [9] | outcome [10] | outcome [11] | Potency [12] | outcome [15] | Potency [16]

CCCCCCCCC1CO1 (stereo not given)
inactive: Potency [1] | Potency [19] | outcome [3] | outcome [4] | Potency [5] | outcome [8] | outcome [9] | outcome [10] | outcome [11] | Potency [12] | Potency [13] | outcome [14] | outcome [15] | Potency [16] | outcome [17] | outcome [18]

N[C@H]1C(O)O[C@H](CO)[C@@H](O)[C@@H]1O (stereo not given in full)
inactive: Potency [1] | Potency [2] | outcome [3] | outcome [4] | Potency [5] | outcome [6] | Potency [20] | Potency [7] | outcome [8] | outcome [9] | outcome [10] | outcome [11] | Potency [12] | Potency [13] | outcome [14] | outcome [15] | Potency [16] | outcome [17] | outcome [18]

O=C(CCBr)N1CCN(C(=O)CCBr)CC1
inactive: Potency [1] | Potency [19] | outcome [3] | outcome [4] | outcome [6] | Potency [20] | Potency [7] | outcome [8] | outcome [9] | outcome [10] | outcome [11] | Potency [12] | outcome [15] | Potency [16] | outcome [18]

COC(=O)/C=C(\C)CCC=C(C)C
inactive: Potency [1] | Potency [19] | outcome [3] | outcome [4] | outcome [6] | Potency [7] | outcome [8] | outcome [9] | outcome [10] | outcome [11] | Potency [12] | Potency [13] | outcome [14] | outcome [15] | Potency [16] | outcome [18]

O=c1[nH]c(=O)c2cn[nH]c2[nH]1
inactive: Potency [1] | Potency [19] | outcome [3] | outcome [4] | Potency [7] | outcome [8] | outcome [9] | outcome [10] | outcome [11] | Potency [12] | Potency [13] | outcome [14] | outcome [15] | Potency [16] | outcome [18]

CCCCCCCOC(C)=O
inactive: Potency [1] | Potency [19] | outcome [3] | outcome [4] | outcome [6] | outcome [8] | outcome [9] | outcome [10] | Potency [12] | outcome [15] | Potency [16] | outcome [18]

CN(C)CCc1c[nH]c2ccc(C[C@H]3COC(=O)N3)cc12
inactive: Potency [1] | Potency [19] | outcome [3] | outcome [4] | outcome [6] | Potency [20] | Potency [7] | outcome [8] | outcome [9] | outcome [10] | outcome [11] | Potency [12] | Potency [13] | outcome [14] | outcome [15] | Potency [16]
